Experimental data reported in PubChem BioAssay AID651871 (Sanford-Burnham Center for Chemical Genomics, 2012).

System: HL-1
Assay: cardiomyocyte survival under oxidative or metabolic stress – cell-based, panel, H9c2 and HL-1, ATP luminescence, set 2, SAR follow-up (AID 651871);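 note: cells exposed to stressor for 2 h before ATP readout; reference of the scale not given here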
Conditions: H9c2/HL-1 cardiomyocytes, 2-deoxyglucose stress, with 2-deoxyglucose, run 12, at 19.8 µM (top of the series)

COc1ccc2c(c1OC)C(=O)N1c3ccccc3C(=O)N(Cc3cccc(Cl)c3Cl)C21 (stereo unspecified)
activity (protection/inhibition): 51%
